Records with an inconclusive call do not appear. A number with no mark means an inactive call. Calls come from the whole dose curve.
Potency is the fitted concentration of half-maximal effect.

A short description of the test: Cell Viability - BJ (AID 421).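 Note: cells exposed to compound for 40 hours at 37 °C before readout.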 To be noted: BJ fibroblast viability, qHTS. An excerpt: NIH Chemical Genomics Center [NCGC]
NIH Molecular Libraries Screening Centers Network [MLSCN]
National Institutes of Environmental Health Sciences [NIEHS]
National Toxicology Program [NTP]
We have developed a 1536-well cell-based assay for quantitative high throughput screening (qHTS) against a number of cell lines to determine in vitro cytotoxicity of small molecules. This particular assay uses the BJ cell line from ATCC which is derived from normal human foreskin fibroblasts.
NCGC Assay Protocol Summary:
The CellTiter-Glo luminescent cell viability assay (Promega) is a homogeneous method to measure the number of viable cells in culture. The end point readout of this assay is based on quantitation of intracellular ATP, an indicator of metabolic activity, using the luciferase reaction. Luciferase catalyzes the oxidation of beetle Luciferin to oxyluciferin and light in the presence of ATP. The luminescent signal is proportional to amount of ATP present.
Using the CellTiter-Glo luminescent cell viability assay, the amount of cellular ATP was measured in the BJ cell line with complete culture medium following compound treatment for 40 hours. The assay was performed in opaque white Kalypsys 1536-well plates. In the screen, tamoxifen and doxorubicin were used as positive controls. Library compounds were measured for their ability to cause acute toxicity in the cell line, as reflected by a decrease in intracellular ATP levels, in a concentration-dependent manner. Data were normalized to the controls for basal activity (DMSO only) and 100% inhibition (100 uM tamoxifen). AC50 values were determined from concentration-response data modeled with the standard Hill equation.
qHTS protocol fo CellTiter Glo BJ cellular assay
[Step] [Parameter] [Value] [Description]
1. Reagent; 5 uL; 1500 BJ cells/well
2. Time; 5 hr; 37 °C incubation
4. Controls; 23 nL; Tamoxifen 0.34 uM to 100 uM & Doxorubicin 0.02 nM to 100 uM
5. Time; 40 hr; 37 °C incubation
6. Reagent; 5 uL; CellTiter Glo reagent
7. Time; 20 min; Room Temperature
8. Detection; Luminescence; Viewlux plate reader
Keywords: cell viability, cytotoxicity, BJ cell line, luminescence, NTPHTS, NTPHTS_NCGC, NIEHS, EPA, DSSTox, MLSMR, MLSCN, NIH Roadmap, qHTS, NCGC
A general note: Quantitative high-throughput screening tests each substance at several concentrations.
Take `Clc1ccc(C(c2ccc(Cl)cc2)C(Cl)(Cl)Cl)cc1`: the Potency was more than 92 µM.
The figure for `NCCc1ccc(O)cc1` is more than 92 µM; for `CCC(C)(C)c1ccc(O)cc1` it is more than 92 µM.
The figure for `CC(C)NC(C)C` is more than 92 µM; for `Oc1ccc(Cl)cc1` it is more than 92 µM.
Take `Nc1ccccc1`: the Potency was more than 92 µM.
As for `CC(C)c1cccc(C(C)C)c1O`, the Potency is more than 92 µM.
On to `COc1cc(OC)c(OC)cc1C=O`, for which the Potency is more than 92 µM.
Next, `C[C@]1(O)CC[C@H]2[C@@H]3CCC4=CC(=O)CC[C@]4(C)[C@@]3(F)[C@@H](O)C[C@@]21C`: more than 92 µM.
Next, `Nc1ccccc1C(=O)O`: more than 92 µM.
In the case of `C[C@]12CCC(=O)C=C1CC[C@@H]1[C@@H]2CC[C@@]2(C)[C@H]1CC[C@]2(C)O`, the Potency is more than 92 µM.
Turning to `COC(=O)C(c1ccccc1)C1CCCCN1` (stereo not drawn), the Potency was more than 92 µM.
The figure for `O=P1(N(CCCl)CCCl)NCCCO1` (stereo not drawn) is more than 92 µM; for `CCCC(C)(COC(N)=O)COC(N)=O` it is more than 92 µM; for `CN1C[C@H](C(=O)N[C@]2(C)O[C@@]3(O)[C@@H]4CCCN4C(=O)[C@H](Cc4ccccc4)N3C2=O)C=C2c3cccc4[nH]cc(c34)C[C@H]21` it is more than 92 µM.
Next, `C[C@]12CCC(=O)C=C1CC[C@@H]1[C@@H]2CC[C@]2(C)C(=O)CC[C@@H]12`: more than 92 µM; `CCOC(=O)CC(SP(=S)(OC)OC)C(=O)OCC` (stereo not drawn): more than 92 µM.
Consider `COP(=S)(OC)Oc1ccc(SC)c(C)c1`, for which the Potency was more than 92 µM.

Source of the values: PubChem BioAssay (NCATS).
